Most compounds without a hit are left out; they make up all but 1.8% or so of the library.
LGR2 antag = blocks bursicon-induced cAMP signaling via Drosophila LGR2. HEK293 LGR2, CRE-luciferase, bursicon-stimulated, 4 h. inhibition, % at 9.99 µM. 0.35% of 380,000 active. AID 720647;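 active = drop in luminescence signal, shown as inhibition above about 50% in the replicate tests, limit read from the data, passing the limit was not always enough; inconclusive = probably only some replicates passing the limit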;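 also: agonist challenge used bursicon conditioned medium at about half maximal strength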
CFTR F508del cor = CFTR F508del correction in bronchial cells; CFBE cells, YFP halide quenching; stimulated with forskolin plus potentiator P3; % fluorescence drop versus neutral controls; activity (quench increase), % at 7.58 µM; 0.36% of 350,000 active;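 active = mean added fluorescence quench of at least 8% versus neutral control, with both replicates also reaching 8%; inconclusive = only one of the mean or replicate conditions met; inactive = mean below 8% and not both replicates reaching 8%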;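 also: cells transiently co-express mutant CFTR-F508del with the halide-sensitive YFP; corrector assay measuring rescue of mutant channel to the surface after 24 h compound exposure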
EWS-Fli inh = blocks EWS/Fli oncoprotein-driven transcription; A673 NR0B1-luciferase reporter, viability-normalised; inhibition, % at 12.6 µM; 0.67% of 350,000 active; AID 651661;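 active = mean inhibition of at least 50% after viability correction, with every replicate also passing that limit; inconclusive = mean reaches 50% but only one of two replicates passes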;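 also: firefly luciferase signal divided by Alamar Blue viability fluorescence both relative to DMSO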
PAX8 inh HTS = inhibitors of PAX8 transcriptional activity in RMG-I cells; RMG-I TPO-luciferase reporter, SteadyGlo, 24 h; inhibition, % at 12.6 µM; 1.2% of 360,000 active; AID 652154;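 active = mean replicate inhibition at least 60% with every replicate also reaching 60%; inconclusive = only one of the two criteria is met; inactive = mean below 60% and not all replicates reaching 60%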;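 also: luciferase light reporting Pax8 driven TPO promoter activity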
A number is an active result; - = inactive; ? = inconclusive; . = not tested or not shown; ! = not active in a repeat.

SMILES | LGR2 antag | CFTR F508del cor | EWS-Fli inh | PAX8 inh HTS
Cc1ccc(-c2cc(C(=O)N(C)Cc3cnn(C)c3C)c3cc(Br)ccc3n2)cc1 | 71.3 | . | - | -
Cc1onc(C(=O)N2CCC(Cc3ccccc3)CC2)c1[N+](=O)[O-] | - | - | 59.2 | ?
O=C(c1ccccc1)N(C(=O)c1ccccc1)c1ncnc2c1C(c1ccccc1)c1c(ccc3ccccc13)O2 (configuration not stated) | - | - | - | 71.9
CCNC(=S)NNC(=O)c1cc(-c2cccc(OC)c2)nc2ccccc12 | - | . | . | -
COC(=O)c1ccc2c(c1)C(NC(C)=O)CCc1cc(OC)c(OC)c(OC)c1-2 (configuration not stated) | - | - | - | 85
Cc1cc(C(=O)COC(=O)c2cccc(O)c2)c(C)n1C1CC1 | 73 | - | - | -
O=C1C=CCCN1C(=O)/C=C/c1cccc(Br)c1 | . | - | 64 | -
C[C@@H]1CCCCO[C@H](CN(C)Cc2ccc(C(F)(F)F)cc2)[C@@H](C)CN([C@H](C)CO)C(=O)c2cc(NC(=O)NC3CCCCC3)ccc2O1 | - | - | - | -
Cc1cnc(NC(=O)CN2CCN(c3ccccn3)CC2)s1 | - | . | . | 68
CN(C)CCC(=O)N1C/C(=C/c2ccccc2)C(=O)/C(=C\c2ccccc2)C1 | 102 | - | 80 | .
CCOc1ccc(NC(=O)CN(C)C(=O)c2cn(-c3ccc(F)cc3)nc2-c2cccc(OC)c2)cc1OCC | - | - | - | -
c1ccc(COc2cccc(-c3cc4nc(NCCc5ccncc5)ccn4n3)c2)cc1 | - | - | - | -
Cc1ccc(S(=O)(=O)N2CCCCC2CCNC(=O)C(=O)NCc2ccccc2)cc1 (configuration not stated) | - | 9.8 | ? | -
CC(C)C(=O)Nc1ccc(C=C2C=Cc3ccccc32)cc1 | - | - | - | -
Cc1cccc(S(=O)(=O)N2[C@@H]3CNC[C@H]2C3c2ccc(-c3ccncc3)cc2)c1 (some centres not stated) | - | - | 65! | -
COc1cc2c(cc1OC)C(C)N(C(=O)Nc1cc(C)cc(C)c1)CC2 (configuration not stated) | - | 13 | - | -
Cc1cc(C(C)(C)C)cc(C)c1Cn1c2[n+](c3ccc(C(F)(F)F)cc31)CCCCC2 | - | - | - | 90.5
Cc1cc(C)n2nc(C(=O)N(C)c3c(N)n(Cc4ccccc4)c(=O)[nH]c3=O)nc2n1 | - | - | - | -
CCO[C@H]1OC(C(=O)NCc2nc3ccccc3[nH]2)=C[C@@H](c2ccccc2)[C@@H]1CCCO | - | - | - | -
CCCCNS(=O)(=O)c1ccc(NC(=O)C(Sc2ccccc2)c2ccccc2)cc1 (configuration not stated) | - | . | . | 72
CCCCCCN1C[C@H](O)[C@@H](n2cc(C3CC3)nn2)C[C@@H]1c1ccc(OC)cc1 | - | - | - | -
Cc1cc(-c2ccccc2)nc(N/N=C/c2ccc(O)cc2O)n1 | - | - | - | -
O=C(NCCC1CCCCN1S(=O)(=O)c1ccccc1)C(=O)NCc1ccncc1 (configuration not stated) | - | - | - | 67.9
C[C@@H]1CN([C@@H](C)CO)C(=O)c2cc(NS(=O)(=O)c3ccc(Cl)cc3)ccc2O[C@@H]1CN(C)Cc1ccc(C(F)(F)F)cc1 | - | 9.8 | - | .
C[C@H]1CN([C@@H](C)CO)C(=O)c2c(c3ccccc3n2C)-c2ccccc2CO[C@@H]1CN(C)S(=O)(=O)c1ccccc1F | - | - | - | 74
SMILES | LGR2 antag | CFTR F508del cor | EWS-Fli inh | PAX8 inh HTS
O=C(C[C@@H]1CC[C@@H]2[C@H](COC[C@@H](O)CN2Cc2ccccc2)O1)N1CCOCC1 | - | - | - | -
C=C1C(=O)[C@]23C[C@H]1CC[C@H]2[C@]1(C)[C@@H](O)CC[C@@](C)(C(=O)O)[C@H]1C[C@@H]3O | - | - | - | ?
CN1CCN(C(=O)C[C@H]2C[C@@H]3c4cc(NC(=O)Nc5ccc(F)cc5)ccc4O[C@@H]3[C@H](CO)O2)CC1 | - | - | - | .
COCC(=O)OC1CCn2c1nc1c2C(=O)C(C)=C(NC(C)=O)C1=O (configuration not stated) | 86 | - | - | 115
O=C(COCc1ccccc1)N[C@@H]1c2ccccc2CC[C@H]1OCc1ccccc1 | - | - | - | -
O=C(c1ccccc1)c1c2c(cc3sc4ccccc4[n+]13)-c1cccc3cccc-2c13 | - | . | . | 66
CC(C)(C)OC(=O)N/N=C/c1cccn1-c1ccc([N+](=O)[O-])cc1 | - | - | - | -
COc1ccc(-n2c(-c3ccc(Br)cc3)c[n+]3c2CCCCC3)cc1 | - | - | - | 84
COc1ccc(S(=O)(=O)n2nc(-n3c(C)ccc3C)c3c(F)cccc32)cc1OC | . | - | - | -
C[C@H](CO)N1C[C@H](C)[C@@H](CN(C)Cc2ccc(-c3ccccc3)cc2)Oc2ccc(NC(=O)C3CC3)cc2CC1=O | - | - | - | 104.4
Cc1ccc(S(=O)(=O)N2CCN(C(=O)COC(=O)c3ncc(Cl)c(Cl)c3Cl)CC2)c(C)c1 | - | - | - | -
CCC1CCCCN1CCCNC(=O)C1CCN(c2ncnc3c2nc2n3CCCCC2)CC1 (configuration not stated) | - | - | - | -
CSc1nc2ccc(NC(=O)c3ccccn3)cc2s1 | 71 | - | - | -
C[C@@H]1CN([C@@H](C)CO)C(=O)c2c(c3ccccc3n2C)-c2ccccc2CO[C@H]1CN(C)S(=O)(=O)c1ccccc1F | - | - | - | 84
OCCC1CN(Cc2nc3ccccc3s2)CCN1C1CCCCC1 (configuration not stated) | - | - | - | -
O=C(Nc1ccc(Cl)cc1)Nc1ccc(N2CCCC2)c(S(=O)(=O)Nc2ccccc2Cl)c1 | - | . | . | 100.5
COC(=O)c1cc(S(=O)(=O)N2CCN(c3ccc(OC)cc3)CC2)cn1C | - | - | . | -
CC(=O)NCCNC(=O)C1CCC(CNc2nc(=S)[nH]c3ccccc23)CC1 (configuration not stated) | - | - | - | -
CCCCn1c(=N)n(CC(=O)c2ccc(Br)s2)c2ccccc21 | - | - | 63 | 72
COc1ccc(C(=O)NCC(c2ccco2)N2CCc3ccccc3C2)cc1 (configuration not stated) | - | - | - | -
Oc1ccc(C[C@H]2CNC(=S)N2CC2CCCN2C[C@H](Cc2ccc(O)cc2)N2C[C@H](Cc3ccccc3)N(CC3CCCCC3)C2=S)cc1 (some centres not stated) | - | - | - | 86.9
CC1(C(=O)NCc2cccs2)Cc2c(-c3ccc4c(c3)OCO4)ccnc2O1 (configuration not stated) | - | 9.5 | - | -
O=C(Nc1ccc(N2CCN(C(=O)c3ccccc3)CC2)c(Cl)c1)c1ccc(Br)o1 | 89 | - | - | .
C[C@@H]1CCCCO[C@H](CN(C)C(=O)Cc2ccccc2)[C@@H](C)CN([C@H](C)CO)C(=O)c2cc(NC(=O)Nc3ccc(C(F)(F)F)cc3)ccc2O1 | - | - | - | -
C[C@@H]1CN([C@H](C)CO)C(=O)c2cc(NS(=O)(=O)c3ccccc3)ccc2O[C@@H](C)CCCCO[C@@H]1CN(C)Cc1ccc(Cl)c(Cl)c1 | - | - | - | 102!
C[C@@H]1CN([C@H](C)CO)C(=O)c2cc(NC(=O)CCCCCC(=O)Nc3ccccc3N)ccc2O[C@@H](C)CCCCO[C@H]1CN(C)Cc1ccc(Cl)c(Cl)c1 | - | - | - | 80

Source: PubChem (Broad Institute)
